High-throughput results: PubChem, National Center for Advancing Translational Sciences (NCATS)
Only some compounds are listed: those with a hit (about 19% of all), similar ones and a draw of the others.
IL-1B inflam inh: inhibitors of inflammasome signaling (IL-1 beta secretion). THP-1 LPS/ATP IL-1B secretion, AlphaLISA, 16 h; hits give low values. activity change, % at 57.5 µM. 360,000 compounds, 4.7% hits. AID 743279; in the data active = activity change below about -50%; inconclusive = mostly about -30% to -49%; also: % is scaled to controls: 0 for no effect and ±100 for the full control effect
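Secreted IL-1B measured by AlphaLISA bead assay after 16 h compound exposure of THP-1 cells; compounds (final up to 57.5 uM) added 1 h before LPS (250 ng/mL) and ATP (1.25 mM) stimulation; lower signal means less secretion.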
HepG2 tox: kills HepG2 cells in TGF-b inhibitor counter-screen. 410,000 compounds, 0.76% hits. HepG2 CAGA-GFP viability, ATP luminescence, 18 h. Potency, µM (titrated, usually from 46.1 µM), for the others: top-dose activity change, negative = cytotoxicity, hits mostly cytotoxic. AID 588856; also: potency is read from the fitted curve at half-maximal effect
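HepG2 CAGA-GFP cells (1000/well, DMEM with 1% FBS) received compound, then TGF-beta at 500 pg/mL final, and were incubated 18 hours at 37 degrees C. Viability was read by CellTiter-Glo luminescence. Media-only wells were set as complete cell-killing and DMSO as no toxicity.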
ASM inhibitor: inhibitors of human secretory acid sphingomyelinase; 340,000 compounds, 0.006% hits; placental ASM, HMU-PC fluorogenic substrate, 60 min; AID 504937; Potency, µM (doses to about 57.5 µM), without a hit: top-dose activity change, negative = inhibition, actives largely listed as inhibitors; P17405; also: potency is read from the fitted curve at half-maximal effect
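Human placenta-derived ASM enzyme was preincubated with compound for 10 minutes at room temperature, then given fluorogenic substrate HMU-PC0 (9 uM final) for 60 minutes at 37 °C; a pH 10 stop preceded fluorescence reading at Ex 386/Em 447 nm.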
TGFb SMAD3 inh: inhibitors of TGF-b signaling | Potency, µM (titrated, usually from 46.1 µM), without a hit: top-dose activity, negative = inhibition, actives largely listed as inhibitors | AID 588855 | 410,000 compounds, 1.2% hits | HepG2 CAGA-GFP TGF-b/SMAD3 reporter, GFP fluorescence, 18 h; TGF-beta stimulated, 500 pg/mL final; also: potency is read from the fitted curve at half-maximal effect; % is scaled to controls: 0 for no effect and ±100 for the full control effect; nearly all actives have a fitted effect of over 65% in size
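TGF-beta reporter screen: HEPG2 CAGA-GFP, 1% FBS, 500 pg/mL TGF-beta final, 18 h; per-cell GFP summed per well; curves fitted and categorized by class.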
TDP1 cell noCPT: qHTS for Inhibitors of human tyrosyl-DNA phosphodiesterase 1 (TDP1): qHTS in cells in absence of CPT; DT40 Tdp1-/- hTDP1 cells, no CPT, ATP luminescence, 48 h; Potency, µM (top dose mostly 46.2 µM), inactives show top-dose activity change, negative = growth inhibition, hits mostly inhibitors; 420,000 compounds, 15% hits; AID 686978, 2013; also: potency is read from the fitted curve at half-maximal effect; % is scaled to controls: 0 for no effect and ±100 for the full control effect; nearly all actives have a fitted effect of over 55% in size
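Chicken DT40 Tdp1-/- cells stably complemented with human TDP1 were seeded at 400 cells/well with DMSO in place of 20 nM camptothecin. After compound pinning, cells grew at least 48 hr at 37 °C; viability read by CellTiter-Glo luminescence.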
TDP1 cell CPT: DT40-hTDP1 cell growth loss with CPT | chicken DT40 Tdp1-/-;hTDP1 cells + 20 nM CPT, ATP luminescence, 48 h | Potency, µM (highest dose often 46.2 µM), inactives show top-dose activity change, negative = growth inhibition, usual class: inhibitors | 420,000 compounds, 12% hits; also: potency is read from the fitted curve at half-maximal effect; % is scaled to controls: 0 for no effect and ±100 for the full control effect; nearly all actives have a fitted effect of over 55% in size
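Chicken DT40 Tdp1-/- cells complemented with human TDP1, 400 cells/well, exposed to compounds plus 20 nM camptothecin for at least 48 h at 37 C; viability read as ATP content by CellTiter-Glo luminescence.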
Active calls of the source: *; ? = inconclusive; · = no result shown. Unless noted, calls follow the shape of the dose curve; as a rule, active = well fitted curve in the direction sought with a large enough effect; inconclusive = small, poorly fitted or top-dose-only effect, or another doubt; inactive = no such curve, though single readings can be large; an effect the other way counts as inactive or inconclusive.

SMILES | IL-1B inflam inh | HepG2 tox | ASM inhibitor | TGFb SMAD3 inh | TDP1 cell noCPT | TDP1 cell CPT
CCOc1cc(CNCCc2ccc(S(N)(=O)=O)cc2)ccc1OCc1ccccc1 | -54* | -35% | 0% | 39% | 12µM* | 12µM*
CCOC(=O)c1c(-c2ccccc2)csc1NC(=O)c1nn(CC)cc1Br | -67* | -5% | -2% | 2% | ? | ?
CC(=O)c1cccc(NC(=O)c2ccc(OCc3c(C)noc3C)cc2)c1 | 18 | -3% | 1% | 18% | -19% | -12%
Cc1cn2c(=O)c(S(=O)(=O)NC(C)c3ccccc3)c(C)nc2s1 (stereo not drawn) | · | -8% | · | 8% | 5% | -6%
CCCCOc1cccc(C2/C(=C(/O)c3ccc4c(c3)CC(C)O4)C(=O)C(=O)N2CCN2CCOCC2)c1 (stereo not drawn) | 0 | 6% | 0% | 4% | 1% | -19%
CCCc1cc(=O)[nH]c(SCc2cc(C(=O)OC)c(C)o2)n1 | 35 | -1% | -2% | 2% | -11% | 1%
CC(C)c1ccc(NS(=O)(=O)c2ccc3[nH]cc(C(=O)NCC4CCCO4)c(=O)c3c2)cc1 (stereo not drawn) | · | -7% | · | ? | -16% | -1%
CN(C)c1ccc(N=Cc2nc(-c3ccccc3)oc2OC(=O)c2cccc(Br)c2)cc1 | ? | -12% | -9% | 0% | 16µM* | ?
CC1CCCCN1C(=O)c1cccc(NC(=O)c2ccccc2)c1 (stereo not drawn) | 8 | -5% | -4% | 2% | -23% | -2%
CCCCNCC(O)(c1ccc(Cl)cc1)c1ccc(Cl)cc1 | -132* | -4% | -4% | -9% | 23µM* | 15µM*
Cn1c(Oc2ccccc2)c(C=O)c2ccccc21 | -16 | -5% | 1% | ? | ? | ?
Cc1cc2c(n1-c1ccc(C(=O)NCCc3ccc(Cl)cc3)cc1)CCCC2 | · | -15% | · | -13% | 26µM* | ?
O=C(CCSc1ccc(Cl)cc1)N1CCN(S(=O)(=O)c2ccccc2)CC1 | -13 | -15% | -3% | -40% | 18µM* | 21µM*
Cc1cc(C)cc(Oc2nc3c(c(=O)n(C)c(=O)n3C)n2Cc2ccc(F)cc2)c1 | · | 3% | · | -7% | ? | ?
CCC(=O)N1CCc2cc(S(=O)(=O)N(C)c3ccc(Br)cc3)ccc21 | -4 | 7% | -3% | 0% | ? | -12%
Cc1sc(NC(=O)CSc2nc(N)n(CC(=O)c3ccccc3)n2)c(C#N)c1C | -14 | -28% | -12% | -19% | -19% | -2%
Cn1c(=O)n(C)c2cc(N3CCCCC3)c(NC(=O)Nc3ccc(Br)cc3)cc21 | · | -26% | · | -20% | ? | ?
Cc1ccccc1N(CC(=O)NC1CCCCC1)C(=O)c1csnn1 | 5 | 5% | 1% | -3% | -7% | -1%
CCCn1c(CCC(=O)Nc2ccccc2Cc2ccccc2)nc2cc(S(=O)(=O)N3CCOCC3)ccc21 | -8 | -16% | -7% | ? | 23µM* | 16µM*
CN(C)S(=O)(=O)c1ccc(F)c(C(=O)Nc2ccccc2C(=O)NC2CC2)c1 | 7 | -26% | 3% | -8% | ? | 6%
Cc1ccccc1CN(C)CC(=O)Nc1ccccc1-c1ccccc1 | -4 | -25% | -2% | ? | ? | -18%
COc1ccc(-n2nnnc2C(c2cc3ccccc3o2)N2CCN(C/C=C/c3ccccc3)CC2)cc1 (stereo not drawn) | -16 | -17% | · | 2% | 15µM* | 23µM*
O=C1CCCN1CCCNc1nc2c(S(=O)(=O)c3ccccc3)nnn2c2ccc(Cl)cc12 | ? | -18% | 5% | -12% | ? | 21µM*
